Laboratory results published in PubChem BioAssay AID1159580 (chemical genetic matrix, 2015).
Screen size: about 5,500 compounds; about 2,000 (36%) were called active. Not shown: some 18% with an inconclusive outcome. Rule as the data show it: active = normalized growth mostly below about 0.91 (no sharp cut-off); inconclusive = no clear call, values can overlap the other calls; inactive = mostly above about 0.92. The list shows a part of the results.

Experiment: chemical genetic growth profiling, strain panel (AID 1159580);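 also: tested at 20 µM; growth read once vehicle control cultures reached saturation at 30 °C; 1 = growth at the plate median or of vehicle wells; lower values mean less growth of the strain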
Conditions: S. cerevisiae deletion strains, growth OD

Measured: normalized growth

C=C1C2CC[C@H]3[C@]4(C)C[C@H](OC5OC(CO)C(OS(=O)(=O)O)C(OS(=O)(=O)O)C5OC(=O)CC(C)C)C[C@@H](C(=O)O)[C@H]4CC[C@]3(C2)[C@H]1O (some centres undefined)
inactive: locus YAL013W, strain DEP1, stronger effect = lower value 1.01 | locus YAL021C, strain ccr4, stronger effect = lower value 0.974 | locus YAL026C, strain drs2, stronger effect = lower value 1.01 | locus YAL030W, strain snc1, stronger effect = lower value 1.01 | locus YBL061C, strain skt5, stronger effect = lower value 1.01 | locus YBR009C, strain hhf1, stronger effect = lower value 1.02 | locus YBR021W, strain FUR4, stronger effect = lower value 1.02 | locus YBR023C, strain chs3, stronger effect = lower value 1.01 | locus YBR171W, strain sec66, stronger effect = lower value 1.01 | locus YBR229C, strain ROT2, stronger effect = lower value 1.01 | locus YBR231C, strain swc5, stronger effect = lower value 1.02 | locus YBR279W, strain paf1, stronger effect = lower value 1.01 | locus YCL011C, strain gbp2, stronger effect = lower value 1.01 | locus YCL016C, strain dcc1, stronger effect = lower value 1 | locus YCL029C, strain bik1, stronger effect = lower value 0.983 | locus YCL061C, strain MRC1, stronger effect = lower value 1.01 | locus YCL069W, strain vba3, stronger effect = lower value 1.02 | locus YCR088W, strain abp1, stronger effect = lower value 1.01 | locus YDL005C, strain med2, stronger effect = lower value 1 | locus YDL035C, strain GPR1, stronger effect = lower value 1.01 | locus YDL040C, strain nat1, stronger effect = lower value 1 | locus YDL074C, strain BRE1, stronger effect = lower value 1.04 | locus YDL101C, strain DUN1, stronger effect = lower value 1.02 | locus YDL134C, strain PPH21, stronger effect = lower value 1.01 | locus YDL185W, strain tfp1, stronger effect = lower value 0.986 | locus YDL192W, strain arf1, stronger effect = lower value 0.986 | locus YDR001C, strain nth1, stronger effect = lower value 1.01 | locus YDR069C, strain doa4, stronger effect = lower value 1.02 | locus YDR101C, strain arx1, stronger effect = lower value 0.979 | locus YDR137W, strain rgp1, stronger effect = lower value 1.01 | locus YDR150W, strain NUM1, stronger effect = lower value 1.01 | locus YDR159W, strain sac3, stronger effect = lower value 1.01 | locus YDR162C, strain NBP2, stronger effect = lower value 1.04 | locus YDR195W, strain ref2 0.999 | locus YDR297W, strain sur2, stronger effect = lower value 1.01 | locus YDR318W, strain mcm21, stronger effect = lower value 0.978 | locus YDR334W, strain swr1, stronger effect = lower value 1.01 | locus YDR335W, strain msn5, stronger effect = lower value 1.01 | locus YDR388W, stronger effect = lower value 0.988 | locus YDR392W, strain spt3, stronger effect = lower value 0.942 | locus YDR502C, strain sam2, stronger effect = lower value 0.994 | locus YEL003W, strain gim4, stronger effect = lower value 1.01 | locus YEL037C, strain rad23, stronger effect = lower value 1.01 | locus YEL061C, strain CIN8 (second series), stronger effect = lower value 1 | locus YEL061C, strain CIN8, stronger effect = lower value 1 | locus YER015W, strain faa2, stronger effect = lower value 1.01 | locus YER016W, strain bim1, stronger effect = lower value 1.01 | locus YER110C, stronger effect = lower value 0.975 | locus YER111C, strain swi4, stronger effect = lower value 1.01 | locus YER155C, strain BEM2 (second series), stronger effect = lower value 1.02 | locus YER155C, strain BEM2, stronger effect = lower value 1.02 | locus YER167W, strain BCK2, stronger effect = lower value 1 | locus YFR010W, strain ubp6, stronger effect = lower value 1.01 | locus YGL078C, strain dbp3, stronger effect = lower value 0.978 | locus YGL086W, strain mad1, stronger effect = lower value 0.972 | locus YGL167C, strain pmr1, stronger effect = lower value 1.01 | locus YGL173C, strain kem1, stronger effect = lower value 1.01 | locus YGL227W, strain vid30, stronger effect = lower value 1.01 | locus YGL240W, strain doc1, stronger effect = lower value 1.03 | locus YGL248W, strain PDE1, stronger effect = lower value 1.01 | locus YGL253W, strain hxk2, stronger effect = lower value 1.01 | locus YGR078C, strain PAC10, stronger effect = lower value 1.03 | locus YGR135W, strain pre9, stronger effect = lower value 0.987 | locus YGR229C, strain SMI1, stronger effect = lower value 1.02 | locus YGR252W, strain gcn5, stronger effect = lower value 1.02 | locus YHR013C, strain ard1, stronger effect = lower value 0.999 | locus YHR027C, strain rpn1, stronger effect = lower value 1.01 | locus YHR030C, strain SLT2, stronger effect = lower value 1 | locus YHR079C, strain IRE1 (second series), stronger effect = lower value 0.987 | locus YHR094C, strain hxt1, stronger effect = lower value 0.988 | locus YHR129C, strain ARP1, stronger effect = lower value 1.01 | locus YHR142W, strain chs7, stronger effect = lower value 0.985 | locus YHR200W, strain rpn10, stronger effect = lower value 0.996 | locus YIL066C, strain RNR3, stronger effect = lower value 1.02 | locus YIL073C, strain SPO22, stronger effect = lower value 0.966 | locus YIL125W, strain kgd1, stronger effect = lower value 0.97 | locus YIR030C, strain dcg1, stronger effect = lower value 0.99 | locus YJL092W, strain hpr5, stronger effect = lower value 1.01 | locus YJL095W, strain BCK1 (second series), stronger effect = lower value 1.01 | locus YJL095W, strain BCK1, stronger effect = lower value 1.02 | locus YJL115W, strain asf1, stronger effect = lower value 1.01 | locus YJL129C, strain trk1, stronger effect = lower value 1.01 | locus YJL134W, strain LCB3, stronger effect = lower value 1.01 | locus YJL154C, strain vps35, stronger effect = lower value 1.01 | locus YJL164C, strain tpk1, stronger effect = lower value 1 | locus YJL166W, strain qcr8, stronger effect = lower value 1 | locus YJL168C, strain set2, stronger effect = lower value 0.985 | locus YJL187C, strain SWE1 (second series), stronger effect = lower value 1.02 | locus YJL187C, strain SWE1, stronger effect = lower value 1.02
